# Reference: the supplement of paper PMC6555819
# Columns and labels:
# Assay in all cases: PBM binding z-score (relative to random genomic background probes); higher = stronger binding; sequences stand for … in GC…GCGATTGACAGCGTAGAATGAAGG
# [1] = system: FXR:RXRa (NR concentration 270 nM, RXRa partner concentration 90 nM)
# Procedure, shortened: (§1)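 Custom Agilent 4×180K protein-binding microarrays carried double-stranded probes. Their 34-nt variable regions held direct-repeat seeds, single-nucleotide variants, half-site ablations and random human genomic background sequences. Arrays were incubated 1 h with ligand-free nuclear receptor dimers in PBS pH 7.4, 2% milk, 0.02% Triton X-100, 1 mM DTT, 0.2 mg/mL BSA and 0.4 mg/ml salmon testes DNA. Antibodies against each partner (one per run) detected binding, and scanned fluorescence was regression-normalized. Binding z-scores use random background probes as reference.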
# [2] = system: LXRa:RXRa (NR concentration 270 nM, RXRa partner concentration 90 nM)
# Procedure, shortened: as §1
# [3] = system: LXRa homodimer (NR concentration 270 nM)
# Procedure, shortened: as §1
# [4] = system: LXRb:RXRa (NR concentration 270 nM, RXRa partner concentration 90 nM)
# Procedure, shortened: as §1
# [5] = system: LXRb homodimer (NR concentration 270 nM)
# Procedure, shortened: as §1
# [6] = system: PPARa:RXRa (NR concentration 270 nM, RXRa partner concentration 90 nM)
# Procedure, shortened: as §1
# [7] = system: PPARg:RXRa (NR concentration 180 nM, RXRa partner concentration 90 nM)
# Procedure, shortened: as §1
# [8] = system: PPARg:RXRa 270nM:90nM, anti-RXR (NR concentration 270 nM, RXRa partner concentration 90 nM)
# Procedure, shortened: as §1
# [9] = system: PPARg:RXRa 30nM:10nM, anti-RXR (NR concentration 30 nM, RXRa partner concentration 10 nM)
# Procedure, shortened: as §1
# [10] = system: PPARg:RXRa 90nM:30nM, anti-RXR (NR concentration 90 nM, RXRa partner concentration 30 nM)
# Procedure, shortened: as §1
# [11] = system: PPARg:RXRa DBDmut IVT, anti-RXR (DBD mutation: RXRa K156A/R161A, NR concentration 270 nM, RXRa partner concentration 90 nM)
# Procedure, shortened: as §1
# [12] = system: PPARg:RXRa IVT, anti-PPARg (NR concentration 270 nM, RXRa partner concentration 90 nM)
# Procedure, shortened: as §1
# [13] = system: PPARg DBDmut:RXRa IVT, anti-PPARg (DBD mutation: PPARg1 K132A/R137A, NR concentration 270 nM, RXRa partner concentration 90 nM)
# Procedure, shortened: as §1
# [14] = system: PPARg DBDmut IVT, anti-PPARg (DBD mutation: PPARg1 K132A/R137A, NR concentration 270 nM)
# Procedure, shortened: as §1
# [15] = system: PPARg homodimer (NR concentration 180 nM)
# Procedure, shortened: as §1
# [16] = system: PXR:RXRa (NR concentration 270 nM, RXRa partner concentration 90 nM)
# Procedure, shortened: as §1
# [17] = system: PXR homodimer (NR concentration 270 nM)
# Procedure, shortened: as §1
# [18] = system: RARa:RXR (NR concentration 270 nM, RXRa partner concentration 90 nM)
# Procedure, shortened: as §1
# [19] = system: RARa homodimer (NR concentration 270 nM)
# Procedure, shortened: as §1
# [20] = system: RARb:RXRa (NR concentration 270 nM, RXRa partner concentration 90 nM)
# Procedure, shortened: as §1
Sequence,PBM binding z-score [1],PBM binding z-score [2],PBM binding z-score [3],PBM binding z-score [4],PBM binding z-score [5],PBM binding z-score [6],PBM binding z-score [7],PBM binding z-score [8],PBM binding z-score [9],PBM binding z-score [10],PBM binding z-score [11],PBM binding z-score [12],PBM binding z-score [13],PBM binding z-score [14],PBM binding z-score [15],PBM binding z-score [16],PBM binding z-score [17],PBM binding z-score [18],PBM binding z-score [19],PBM binding z-score [20]
CCTACTGGTCCATCAGGTCATTGATATCAACGTT,1.32,1.8,2.15,2.01,0.36,1.88,0.421,1.34,0.261,0.824,0.344,1.32,0.234,0.596,1.48,1.99,1.32,2.05,0.854,1.87
TCTATTAGTTGAAGGGCTACCGACGAGTCCGTTT,0.932,0.924,0.312,0.431,0.511,0.594,-0.151,2.01,3.62,2.96,2.41,0.0404,0.251,-0.451,1.24,0.647,0.375,0.611,1.16,0.525
TCAGACAGCTGAAGGTAACTCAGGTACGCAGTCG,-0.16,1.22,-0.677,0.336,-0.931,0.454,0.398,1.49,2.91,2.14,1.6,-0.656,-0.951,-0.614,-1.05,0.139,-0.874,0.392,-0.741,-0.0591
TCTCGGAGGACACGAAAGGTCAGAGCACGACATC,2.91,3.73,3.12,3.29,0.0344,3.63,1.64,2.76,2.25,2.42,1.29,1.57,0.69,-0.292,4.15,4.24,0.7,4.89,2.34,4.09
CCAGACAGGTGAAGGGTAACTCAGTCTGGTACGC,-0.0331,0.00398,-0.524,0.172,-0.582,1.76,2.98,3.63,1.6,3.42,0.998,1.9,-0.966,-0.622,0.674,-0.0608,-0.0922,0.0219,-0.195,1.04
AGAATGAGGTTATACGTAGATCAGGGAAGAAAGT,2.37,1.99,0.0175,1.7,0.71,3.18,2.1,2.02,0.854,1.48,4.01,1.92,0.956,1.16,0.9,1.2,0.682,1.82,0.738,1.54
TTTTGTAGATCAACAGGAGGTTAAGAAAGATCGA,0.519,1.38,0.44,1.16,0.116,1.7,0.596,1.25,1.03,1.29,1.26,1.98,1.18,1.43,0.903,0.932,0.512,1.34,1.05,0.73
TCATATAGGTAATACAGGTGAACGTCGGCATCTA,0.964,1.09,0.498,1.15,0.51,1.98,1.72,2.78,4.08,3.27,4.33,3.64,1.21,1.68,1.2,0.756,0.663,1.55,2.19,0.705
GGAGCGAGGGCATTCGAGTTGATAGCATGGCGAT,0.608,1.24,-0.883,-0.106,-1.07,0.542,0.179,-0.159,-0.424,-0.195,0.18,0.079,-0.936,-1.62,-0.569,3.55,0.905,1.1,-0.544,1.75
CTGCCTAGGTCAGGGCCAGTATAGGAGGAACGTT,1.28,1.01,-0.475,0.634,-1.25,1.88,0.668,0.916,-0.35,0.272,1,1.46,-0.75,-0.806,0.559,0.208,-0.739,0.901,-0.655,3.38
TCTTGTAGATCAACAGGAGGTTAACAAAGATCGA,0.166,1.73,0.274,1.3,-0.158,1.69,0.373,1.39,2.62,1.92,1.52,1.09,0.689,0.664,0.353,1.08,0.0367,1.36,-0.353,0.717
CGTCCAAGCTCAGAGAGGTCAGTGAATGCCGAGT,1.33,1.41,0.781,1.52,-0.498,2.19,-0.188,0.558,-0.581,-0.0568,0.269,0.153,-0.648,-1.03,2.06,2.96,0.893,2.85,0.843,2.82
ATCGAAAGGTCGAGGTGAGTATGGAGAAAGGGAA,3.95,3.28,-0.073,2.56,0.624,4.45,3.02,3.6,1.01,2.39,0.289,2.45,0.568,0.731,1.64,2.3,0.205,2.72,0.528,3.95
CCTACTGGGGCATCAGGTCATTGATATCAACGTT,1.51,1.23,1.04,1.47,-0.819,3.15,4.22,4.7,2.26,4.13,5.37,6.32,1.29,0.377,2.41,1.8,0.7,2.41,0.207,2.36
TCATCTAGGTAAAGGTGAAAGTCGAACGATATGA,1.37,1.5,0.00636,1.3,0.134,3.3,3.93,4.83,4.58,4.92,4.03,4.69,1.07,0.677,1.57,0.89,0.0192,1.61,0.277,2.05
CCTCGGAGGACAACAGGAGGTCCGAGCTGCCAGA,-0.13,-0.509,-0.575,-1.1,-0.867,-0.795,-0.182,-0.921,-0.862,-0.99,-0.427,-0.95,-1.85,-2.01,-0.576,-0.914,-0.768,-0.793,-0.318,1.1
TTACCAAGGTGAAAGGTGGTTGATGCACGCCTTG,0.879,0.449,-0.508,0.171,-0.366,2.81,4.38,5.35,3.06,4.85,3.12,3.55,-0.573,-0.258,0.847,0.419,-0.541,1.35,0.211,1.5
TCTAGCAGGCCAGAGGGCCACTCAAGAGGTACGG,-0.266,-0.338,-0.799,-0.58,-1.64,0.104,0.795,1.97,1.77,1.71,0.914,-0.0389,-0.285,-0.851,-0.331,-0.535,-0.284,-0.732,-0.342,0.248
CCTAGCACGCCAATCTGGGTCACTCAAGGCTTGA,0.513,0.503,-0.0137,0.788,-0.333,2.88,1.61,2.16,-0.246,1.13,3.75,4.76,-0.107,-0.39,0.751,0.751,-0.246,1.13,0.0845,1.06
GCTGCTAGGTCAAATGATGGTCAGCTAAAGCTCG,4.42,3.62,0.405,2.44,0.557,3.87,2.82,3.57,0.844,2.69,5.24,4.16,-0.0492,-0.751,1.73,1.82,-0.505,3.18,-0.123,4.13
TCGAGTAGGTTAGGGGAATTCAGAATGGCGTCGA,-0.0318,-0.209,-0.147,0.224,-0.435,0.565,0.159,1.02,1.11,1.18,2.13,1.78,0.128,-0.466,0.866,-0.0984,0.0558,-0.0883,0.338,0.249
ATCGAAAGGTCGACGAGGTAAGTATACACCGTTT,4.59,3.11,-0.055,2.62,0.428,4.09,2.6,3,1,2.11,0.556,1.6,0.911,0.688,1.42,2.3,0.185,3.12,0.419,3.66
CTACCAAGGAGAACAAGGTCGTTGATTACTATTC,0.511,0.515,0.637,0.992,0.011,0.978,0.183,-0.0538,-0.107,-0.114,0.168,0.269,-0.0895,0.25,0.615,1.23,1.05,1.17,0.421,0.589
TAGCCTAGGTTAGATCGGGCCAGTATACGCTATA,0.436,-0.519,-0.629,-0.408,-0.862,-0.226,0.102,-0.562,-0.333,-0.187,-0.639,0.069,-0.497,-0.751,-0.958,-0.294,-0.619,0.00533,-0.589,0.0949
ATCTCTAGGTAAAAGTTCGGTGAATCCCGAGGAT,0.161,0.141,0.132,0.00747,0.757,2.68,5.39,6.18,4.88,6.61,2.29,2.74,1.06,1.26,0.445,0.402,0.883,0.471,0.857,0.906
AATACTGGGTCATCGTAGGCCAGAGTACGCACAG,3.75,4.06,1.07,2.04,0.0752,4.49,6.86,5.4,3.02,4.86,6.46,6.97,1.65,2.15,1.67,2.44,0.428,2.35,0.903,3.49
GCTCGGAGGACCAGGTCAGAGCTTTGTCCGTAGA,0.0133,-0.0636,-0.562,-0.241,-1.47,0.776,-0.725,-0.204,-1.11,-0.616,-0.0233,-0.0399,-1.45,-1.52,-0.553,0.343,-0.875,0.505,-0.985,1.35
CATACAGGGTCAGCTAGTCCAGAGTAGGGACGGC,4.47,2.76,-0.017,2.18,0.191,4.2,3.22,2.78,0.664,2.06,1.14,2.25,0.656,0.108,1.92,2.36,-0.00687,2.91,0.913,3.94
